We go through 3 compounds from PubChem BioAssay (EPA / NIEHS).

Test [1] can be described thus: ATG_DR4_LXR_CIS: Attagene CIS-FACTORIAL HepG2 Assay for human Liver X Receptor (LXR), DR4 submotif (AID 2282929). The conditions noted are these: HepG2 Attagene DR4 cis-reporter, mRNA transcription; actives raise or lower the signal. The procedure, abridged: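 HepG2 cells were transiently transfected with multiple cis-regulated reporter units and dosed for 24 hours. The DR4 reporter mRNA was quantified by RT-PCR, 6-FAM labelling and capillary electrophoresis. Bidirectional fits used DMSO as baseline.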

Test [2] deals with Aryl hydrocarbon receptor (Homo sapiens) (UniProt P35869). Put plainly: ATG_Ahr_CIS: Attagene CIS-FACTORIAL HepG2 Assay for human Aryl Hydrocarbon Receptor (Ahr) (AID 2282930). The note with it: HepG2 AhR cis-factorial reporter transcription; actives raise or lower the signal. The procedure, abridged: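 Transient MRTU transfection of HepG2 → 24 h compound exposure → total RNA, oligo(dT) RT → PCR, 6-FAM extension, HpaI cut → CE fluorescence. DMSO = baseline; bidirectional curve fit.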
Aryl hydrocarbon receptor (Homo sapiens), sequence (P35869 whole entry, looked up): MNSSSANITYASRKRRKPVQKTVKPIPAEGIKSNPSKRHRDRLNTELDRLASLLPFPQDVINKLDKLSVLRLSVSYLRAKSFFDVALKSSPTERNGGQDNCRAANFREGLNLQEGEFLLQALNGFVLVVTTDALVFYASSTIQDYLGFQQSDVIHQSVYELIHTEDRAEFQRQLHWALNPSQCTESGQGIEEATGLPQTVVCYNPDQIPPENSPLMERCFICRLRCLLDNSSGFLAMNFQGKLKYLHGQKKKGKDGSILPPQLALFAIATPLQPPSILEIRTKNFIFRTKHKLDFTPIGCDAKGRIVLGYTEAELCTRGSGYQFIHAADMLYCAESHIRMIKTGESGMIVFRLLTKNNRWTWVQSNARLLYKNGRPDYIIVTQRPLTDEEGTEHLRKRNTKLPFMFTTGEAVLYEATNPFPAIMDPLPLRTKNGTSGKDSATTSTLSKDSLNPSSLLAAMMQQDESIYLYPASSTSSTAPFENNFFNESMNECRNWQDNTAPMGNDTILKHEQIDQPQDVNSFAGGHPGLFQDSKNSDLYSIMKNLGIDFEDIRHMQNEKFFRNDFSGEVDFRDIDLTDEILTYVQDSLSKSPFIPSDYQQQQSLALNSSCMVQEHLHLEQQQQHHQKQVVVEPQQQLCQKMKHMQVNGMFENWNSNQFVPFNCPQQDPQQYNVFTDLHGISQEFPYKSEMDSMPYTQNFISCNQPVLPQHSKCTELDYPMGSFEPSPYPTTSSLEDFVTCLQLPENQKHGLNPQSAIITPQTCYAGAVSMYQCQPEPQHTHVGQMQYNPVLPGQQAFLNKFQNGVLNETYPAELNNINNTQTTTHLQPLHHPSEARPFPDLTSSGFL

Test [3] can be described thus: ATG_AP_1_CIS: Attagene CIS-FACTORIAL HepG2 Assay for human Activator Protein 1 (AP-1) (AID 2282931). The note with it: HepG2 Attagene cis-factorial AP-1 reporter mRNA; actives raise or lower the signal. An outline of the steps: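 HepG2 cells transiently transfected with cis-element-driven reporter transcription units, dosed for 24 hours. Reporter mRNA measured by RT-PCR, 6-FAM labelling, HpaI digestion and capillary electrophoresis. Bidirectional fitting against DMSO baseline.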

A short description of test [4]: ATG_AP_2_CIS: Attagene CIS-FACTORIAL HepG2 Assay for human Activator Protein 2 (AP-2) (AID 2282932). The conditions noted are these: HepG2 AP-2 cis-reporter, Attagene transcription factor profiling; actives raise or lower the signal. An outline of the steps: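 Endogenous transcription factor activity is reported through transfected multiplex reporter constructs in HepG2, after 24 h of compound exposure. Transcripts were quantified by RT-PCR and capillary electrophoresis of fluorescent fragments. Bidirectional fit against DMSO.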

A short description of test [5]: ATG_BRE_CIS: Attagene CIS-FACTORIAL HepG2 Assay for human Bone Morphogenetic Protein (BMP) Response Element (BRE) (AID 2282933). The note with it: HepG2 BMP response element reporter, Attagene transcription factor profiling; actives raise or lower the signal. An outline of the steps:
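A HepG2 multiplex reporter system measured inducible reporter mRNA 24 h post-dosing. Detection: RT-PCR, 6-FAM primer extension, HpaI digestion, capillary electrophoresis. Activity fitted bidirectionally relative to DMSO.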

Test [6] has as its target Retinoic acid receptor alpha (Homo sapiens) (UniProt P10276). As to the kind of experiment: ATG_DR5_RAR_CIS: Attagene CIS-FACTORIAL HepG2 Assay for human Retinoic Acid Receptor Alpha (RARE), DR5 submotif (AID 2282934). The conditions noted are these: HepG2 Attagene cis-factorial RARE DR5 reporter, mRNA; actives raise or lower the signal. An outline of the steps:
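Transient MRTU transfection of HepG2; 24 h compound treatment; TriZol RNA, oligo(dT) RT, PCR, FAM labelling, capillary electrophoresis. Bidirectional fit vs DMSO. Endogenous TF activity at DR5 RARE.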

For test [7], the target named is Transcription factor E2F1 (Homo sapiens) (UniProt Q01094). Put plainly: ATG_E2F_CIS: Attagene CIS-FACTORIAL HepG2 Assay for human E2F Transcription Factor 1 (AID 2282935). The conditions noted are these: HepG2 Attagene cis-reporter, E2F reporter RNA transcripts; actives raise or lower the signal. An outline of the steps: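 Gain or loss of reporter transcript, fitted against DMSO, reflects E2F1-driven transcription. Transiently transfected HepG2 dosed 24 h before RNA isolation. Quantified by fluorescent RT-PCR products separated by capillary electrophoresis.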
Transcription factor E2F1 (Homo sapiens), sequence (Q01094 whole entry, looked up): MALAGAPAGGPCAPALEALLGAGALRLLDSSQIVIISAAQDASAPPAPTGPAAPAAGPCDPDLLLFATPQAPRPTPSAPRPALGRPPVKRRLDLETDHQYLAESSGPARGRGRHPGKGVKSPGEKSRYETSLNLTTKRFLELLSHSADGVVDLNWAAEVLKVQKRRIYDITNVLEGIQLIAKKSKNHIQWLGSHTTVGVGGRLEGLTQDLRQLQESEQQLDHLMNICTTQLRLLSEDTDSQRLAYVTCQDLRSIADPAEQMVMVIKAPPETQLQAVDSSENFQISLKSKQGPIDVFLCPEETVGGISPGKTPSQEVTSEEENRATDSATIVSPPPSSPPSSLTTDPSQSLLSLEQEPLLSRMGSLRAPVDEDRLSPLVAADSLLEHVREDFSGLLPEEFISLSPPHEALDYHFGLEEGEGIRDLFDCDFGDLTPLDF

Test [8] in a line: ATG_E_Box_CIS: Attagene CIS-FACTORIAL HepG2 Assay for human Enhancer Box (E-box) (AID 2282936). The conditions noted are these: HepG2 E-box cis-reporter transcription, actives raise or lower the signal. The procedure, abridged:
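E-box-driven reporter transcripts measured in transiently transfected HepG2 after 24 h exposure: RNA reverse-transcribed, PCR-amplified, fluorescently labelled, digested and resolved by capillary electrophoresis. Gain or loss relative to DMSO.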

A short description of test [9]: ATG_M_61_CIS: Attagene CIS-FACTORIAL HepG2 Assay for M61 Transcription Factor (Internal Marker) (AID 2282937). The conditions noted are these: HepG2 Attagene CIS-FACTORIAL M61 internal marker reporter; actives raise or lower the signal. An outline of the steps: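 HepG2 cells transiently transfected with multiplexed cis-promoter reporter units reporting endogenous transcription factor activity, measured 24 h after dosing. Reporter mRNA quantified by RT-PCR and capillary electrophoresis; bidirectional fit against DMSO baseline.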

A short description of test [10]: ATG_M_19_CIS: Attagene CIS-FACTORIAL HepG2 Assay for M19 Transcription Factor (Internal Marker) (AID 2282939). The conditions noted are these: HepG2 Attagene CIS-FACTORIAL M19 internal marker reporter; actives raise or lower the signal. The procedure, abridged: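 Chemical-treated HepG2 (24 h) with MRTU constructs; reporter transcripts detected by fluorescent RT-PCR fragment analysis on capillary electrophoresis. Internal background marker, DMSO as baseline.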

A short description of test [11]: ATG_Ets_CIS: Attagene CIS-FACTORIAL HepG2 Assay for human Erythroblast Transformation Specific (ETS) (AID 2282941). The conditions noted are these: HepG2 ETS cis-reporter transcription, actives raise or lower the signal. An outline of the steps:
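RT-PCR/capillary electrophoresis fluorescence read-out of reporter mRNA; HepG2 transient multi-reporter transfection; 24 h compound exposure; gain or loss of signal fitted bidirectionally relative to DMSO.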

The target of test [12] is Hepatocyte nuclear factor 3-beta (Homo sapiens) (UniProt Q9Y261). Put plainly: ATG_FoxA2_CIS: Attagene CIS-FACTORIAL HepG2 Assay for human Forkhead box A2 (FOXA2) (AID 2282942). The conditions noted are these: HepG2 cis-reporter transcription factor activity, 24 h; actives raise or lower the signal. An outline of the steps: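 HepG2 transiently transfected with a multiplexed cis-promoter reporter library read endogenous FOXA2 activity. After 24 h compound exposure, reporter mRNA was quantified by RT-PCR, HpaI digestion and capillary electrophoresis. Bidirectional fit against DMSO.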
Hepatocyte nuclear factor 3-beta (Homo sapiens), sequence (Q9Y261 whole entry, looked up): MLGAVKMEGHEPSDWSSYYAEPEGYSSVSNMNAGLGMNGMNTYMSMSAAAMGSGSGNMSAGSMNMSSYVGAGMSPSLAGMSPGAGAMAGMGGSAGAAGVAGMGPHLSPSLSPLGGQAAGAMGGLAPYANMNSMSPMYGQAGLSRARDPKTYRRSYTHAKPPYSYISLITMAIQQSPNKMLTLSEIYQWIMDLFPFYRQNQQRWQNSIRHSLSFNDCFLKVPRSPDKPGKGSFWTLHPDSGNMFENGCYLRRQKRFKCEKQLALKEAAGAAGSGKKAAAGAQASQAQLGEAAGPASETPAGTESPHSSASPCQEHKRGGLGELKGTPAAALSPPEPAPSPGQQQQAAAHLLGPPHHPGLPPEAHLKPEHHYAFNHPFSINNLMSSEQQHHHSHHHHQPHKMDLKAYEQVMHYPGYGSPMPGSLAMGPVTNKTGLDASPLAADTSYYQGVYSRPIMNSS

A short description of test [13]: ATG_FoxO_CIS: Attagene CIS-FACTORIAL HepG2 Assay for human Forkhead box O (FoxO) (AID 2282943). The note with it: HepG2 Attagene cis-reporter, FoxO element, mRNA; actives raise or lower the signal. The procedure, abridged:
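HepG2, transient MRTU transfection (cis element, endogenous TFs). Dose 24 h. TriZol RNA → oligo(dT) RT → PCR → 6-FAM primer extension → HpaI cut → CE. Gain/loss vs DMSO.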

Test [14] can be described thus: ATG_GATA_CIS: Attagene CIS-FACTORIAL HepG2 Assay for human GATA Binding Protein (AID 2282944). The conditions noted are these: HepG2 GATA cis-element reporter, Attagene multiplex mRNA; actives raise or lower the signal. An outline of the steps: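 Transfected cis-reporter HepG2 cells were treated with chemicals for 24 hours. Total RNA was then converted to cDNA, amplified with reporter-specific primers and analysed by fluorescent capillary electrophoresis, using DMSO-treated wells as baseline.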

Test [15] in a line: ATG_GLI_CIS: Attagene CIS-FACTORIAL HepG2 Assay for human Zinc Finger Protein GLI1 (AID 2282945). The note with it: HepG2, Attagene cis-factorial reporter mRNA, GLI element; actives raise or lower the signal. The procedure, abridged:
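Bidirectional curve fits relative to DMSO, using reporter mRNA levels from RT-PCR plus capillary electrophoresis. Cells were HepG2 transiently carrying cis-regulated reporter constructs, harvested 24 h after dosing.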

In test [16] the target is Bile acid receptor (Homo sapiens) (UniProt Q96RI1). As to the kind of experiment: ATG_IR1_CIS: Attagene CIS-FACTORIAL HepG2 Assay for human Nuclear Receptor Subfamily 1 Group H Member 4 (NR1H4), IR1 submotif (AID 2282946). The note with it: IR1 reporter transcription, actives raise or lower the signal. An outline of the steps: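 HepG2 cells transiently transfected with multiplexed cis-element reporter units read endogenous transcription factor activity. After 24 h compound exposure, reporter mRNA was quantified by RT-PCR, fluorescent labelling, HpaI digestion and capillary electrophoresis; bidirectional fitting versus DMSO baseline.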
Bile acid receptor (Homo sapiens), sequence (Q96RI1 whole entry, looked up): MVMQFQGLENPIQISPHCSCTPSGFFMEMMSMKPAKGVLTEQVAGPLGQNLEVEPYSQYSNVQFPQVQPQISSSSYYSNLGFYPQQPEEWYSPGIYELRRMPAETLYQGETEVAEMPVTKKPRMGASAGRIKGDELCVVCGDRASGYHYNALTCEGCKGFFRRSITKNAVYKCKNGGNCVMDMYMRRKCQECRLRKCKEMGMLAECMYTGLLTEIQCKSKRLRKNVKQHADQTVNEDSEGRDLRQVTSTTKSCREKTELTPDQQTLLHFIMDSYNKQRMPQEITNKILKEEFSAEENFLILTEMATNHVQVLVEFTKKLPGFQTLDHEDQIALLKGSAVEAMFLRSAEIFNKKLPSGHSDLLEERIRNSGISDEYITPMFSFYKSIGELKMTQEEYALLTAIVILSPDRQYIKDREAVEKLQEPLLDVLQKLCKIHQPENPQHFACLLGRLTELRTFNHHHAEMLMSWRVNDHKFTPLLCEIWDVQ

The nature of test [17]: ATG_GRE_CIS: Attagene CIS-FACTORIAL HepG2 Assay for human Glucocorticoid Response Elements (GRE) (AID 2282947). The conditions noted are these: HepG2 GRE cis-reporter, Attagene multiplex mRNA; actives raise or lower the signal. The procedure, abridged:
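Reporter transcripts read by RT-PCR with capillary electrophoresis fluorescence after a 24 h chemical exposure of HepG2 cells transiently transfected with multiple cis-element reporter units. Gain or loss fitted against DMSO.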

Test [18] is described as follows: ATG_ISRE_CIS: Attagene CIS-FACTORIAL HepG2 Assay for human Interferon Regulatory Factor 1 (IRF1) binding to an Interferon-Stimulated Response Element (ISRE) (AID 2282948). The note with it: HepG2 ISRE cis-reporter (Attagene), mRNA transcription readout; actives raise or lower the signal. An outline of the steps:
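Read-out: fluorescent RT-PCR products resolved by capillary electrophoresis, reporting endogenous transcription factor activity via ISRE-driven reporter mRNA in transfected HepG2 cells dosed for 24 h; gain or loss fitted relative to DMSO.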

Test [19] is described as follows: ATG_EGR_CIS: Attagene CIS-FACTORIAL HepG2 Assay for human Early Growth Response 1 (EGR1) (AID 2282938). The conditions noted are these: HepG2 Attagene CIS-FACTORIAL EGR reporter mRNA; actives raise or lower the signal. An outline of the steps: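 HepG2 cells transiently transfected with cis-element-driven multiplexed reporter units, dosed for 24 h. EGR1-element reporter mRNA quantified by RT-PCR, 6-FAM labelling, HpaI digestion and capillary electrophoresis; bidirectional fit versus DMSO.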

Test [20] in a line: ATG_ERE_CIS: Attagene CIS-FACTORIAL HepG2 Assay for Estrogen Response Element (ERE) (AID 2282940). The note with it: HepG2 ERE cis-reporter, Attagene RNA transcript; actives raise or lower the signal. The procedure, abridged: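 Human liver cells (HepG2) bearing transiently transfected, promoter-regulated reporter units were exposed 24 h. Reporter mRNA induction was detected by capillary electrophoresis of labelled RT-PCR products and fitted bidirectionally to DMSO.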

Active and inactive are the calls of the source. Rule for the calls: active = hit-call score of the fitted dose curve at least 0.9, where 1 is the maximum; inactive = score below 0.9.

Retinoic acid receptor alpha (Homo sapiens), sequence (P10276 whole entry, looked up): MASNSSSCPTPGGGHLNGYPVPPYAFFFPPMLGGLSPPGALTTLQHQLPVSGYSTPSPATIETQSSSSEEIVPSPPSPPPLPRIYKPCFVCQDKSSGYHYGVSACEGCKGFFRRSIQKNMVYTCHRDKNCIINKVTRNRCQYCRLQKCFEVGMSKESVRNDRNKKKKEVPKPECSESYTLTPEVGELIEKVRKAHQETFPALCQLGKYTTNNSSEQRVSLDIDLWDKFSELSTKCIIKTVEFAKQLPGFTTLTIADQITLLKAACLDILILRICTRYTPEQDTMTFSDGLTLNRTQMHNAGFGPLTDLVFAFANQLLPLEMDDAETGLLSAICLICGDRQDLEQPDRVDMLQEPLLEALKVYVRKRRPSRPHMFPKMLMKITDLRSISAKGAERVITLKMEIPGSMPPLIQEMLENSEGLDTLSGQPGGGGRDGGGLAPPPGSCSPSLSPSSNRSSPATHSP

Turning to `CC(C)[C@@H](Nc1ccc(C(F)(F)F)cc1Cl)C(=O)OC(C#N)c1cccc(Oc2ccccc2)c1` (stereo partly drawn), the compound was classed as inactive in [1], in [2], in [3], in test [4], in [5] and in [6]. In addition, the compound was classed as inactive in [7], in test [8], in [9], in test [10], in [11] and in [12]. The outcome in test [13], in test [14], in test [15], in [16], in test [17] and in test [18] was inactive.

In the case of `CCC[CH2][Sn]([Cl])([Cl])[CH2]CCC`, the AC50 in test [1] is 807 nM (active); in test [5], 316 nM (active); in [19] it was 1240 nM (active); in test [20], 312 nM (active); in test [13], 660 nM (active); in test [15], 1540 nM (active). For the same compound, the values for the concentration at half-maximal activity (AC50) in [16] and in test [18] were 1730 nM (active) and 1990 nM (active), respectively. For the same compound, the result in test [2], in test [3], in test [4], in [6], in test [7] and in test [8] was inactive. Besides, the call in test [10], in [11], in [12], in test [14] and in test [17] was inactive.

In the case of `Clc1ccc(C(Cl)(Cl)Cl)cn1`, the call in test [1], in [3], in test [4], in test [5], in test [6] and in test [7] was inactive. For the same compound, the result in test [8], in test [9], in [11], in test [12], in test [13] and in [14] was inactive. For the same compound, the compound was called inactive in test [15], in [16] and in test [18]. Besides, the AC50 in test [2] is 5670 nM (active).

For orientation: AC50 means the midpoint of the concentration-response curve, whichever way the signal moves.
